A selection: hits, their analogues and other compounds. The true share with any hit is near 4%.
DUSP3 inh – inhibitors of human VHR1 phosphatase (DUSP3). 0.52% of 290,000 active. P51452. AID 1654. recombinant VHR phosphatase, pNPP absorbance. inhibition, % at 13.3 µM; in the data active = inhibition above about 50%
Target sequence (P51452 whole entry, looked up): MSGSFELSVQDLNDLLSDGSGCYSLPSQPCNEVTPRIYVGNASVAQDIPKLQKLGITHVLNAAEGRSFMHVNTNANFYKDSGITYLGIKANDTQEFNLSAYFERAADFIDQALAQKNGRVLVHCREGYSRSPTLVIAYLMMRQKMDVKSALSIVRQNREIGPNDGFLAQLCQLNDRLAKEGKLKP
BoNT A protease – inhibitors of Botulinum neurotoxin A light chain protease; multiplex microsphere protease substrate cleavage, flow cytometry; inhibition, % at 10 µM; 0.17% of 360,000 active; AID 588499
MazEF act – increases E. coli MazEF RNase cleavage of RNA | P0AE70 | FAM/BHQ RNA-DNA oligo cleavage fluorescence, 5 h | activation, % at 20 µM | 0.32% of 350,000 active | AID 504720; in the data active = activation above about 50%
Target sequence (P0AE70 whole entry, looked up): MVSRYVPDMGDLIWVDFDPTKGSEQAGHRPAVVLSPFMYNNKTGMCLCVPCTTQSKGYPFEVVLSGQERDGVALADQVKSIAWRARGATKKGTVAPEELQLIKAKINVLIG
BoNT F protease – blocks Botulinum neurotoxin F light chain protease. AID 588497. Multiplex microsphere protease cleavage assay, flow cytometry. inhibition, % at 10 µM. 0.22% of 360,000 active; in the data active = inhibition above about 35%, passing the limit was not always enough; inconclusive = no clear call, values can overlap the other calls
Bead autofluor – compound fluorescence in toxin protease inhibitor counterscreen. compound autofluorescence counterscreen, microsphere flow cytometry; active compounds read high. fluorescence intensity (no concentration beside the values). 3.1% of 360,000 active; in the data active = fluorescence intensity above about 16000; inconclusive = no clear call, values can overlap the other calls
Anthrax LF inh2 – anthrax lethal factor protease inhibition; multiplex microsphere protease cleavage assay, LF; inhibition, % at 10 µM; 0.12% of 360,000 active; AID 588501
Large screens that a line does not name were inactive. Rule as the data show it, unless noted: active = inhibition above about 30%; inconclusive = no clear call, values can overlap the other calls; inactive = below that.

COc1ccc(OC)c(-n2c(-c3ccccc3)n[nH]c2=S)c1	BoNT A protease inconclusive, Bead autofluor 22480
CCOC(=O)c1sc(N2N=C(C)C(N=Nc3cccc(C)c3)C2=O)nc1C (stereo not drawn)	DUSP3 inh 55
O=C(CNC(=O)c1ccccc1F)OC(C(=O)Nc1cc(C(F)(F)F)ccc1Cl)c1ccccc1 (stereo not drawn)	Bead autofluor 22099
CC(C)(C)NC(=O)CN(C(=O)CCC(=O)Nc1nccs1)c1ccc(F)c(Cl)c1	DUSP3 inh 53
Clc1cccc(CSc2nccn2-c2ccccc2)c1	none
CC(=O)Nc1ccc(C2=NN(C)C(=NCc3ccccc3)SC2)cc1	DUSP3 inh 51
COC(=O)c1c(NC(=O)C2CC=CCC2C(=O)O)sc(C)c1C (stereo not drawn)	BoNT A protease inconclusive, Bead autofluor 22701
CN1Cc2cc(C(=O)c3cc(Cl)cc(CSc4ncccn4)c3O)cnc2NC1=O	DUSP3 inh 56 (no result: BoNT A protease, MazEF act, BoNT F protease, Bead autofluor, Anthrax LF inh2)
COc1ccc(NC(=O)C2(C)Cc3c(-c4ccc(NC(C)=O)cc4)ccnc3O2)cc1 (stereo not drawn)	none (no result: DUSP3 inh, MazEF act)
Cc1ccc2c(ccc[n+]2CC(=O)c2ccccc2)c1	none
FC(F)(F)c1cc(C(F)(F)F)c2ccc(N3CCN(c4ccc(Cl)cc4)CC3)nc2n1	Bead autofluor 21584
CNc1ccccc1-c1nc2ccccc2n(C)c1=O	BoNT F protease inconclusive
CC(=O)Nc1cccc(NC(=O)c2cc3ccccc3o2)c1	none
Cc1noc(C)c1CSc1ccc2ccccc2n1	Bead autofluor 20444
CS(=O)(=O)c1ccc(C(=O)NC2CCOC2=O)cc1 (stereo not drawn)	BoNT A protease inconclusive, Bead autofluor 21657
COc1ccc(C2C=C(c3ccc(C)c(C)c3)Nc3ncnn32)c(OC)c1OC (stereo not drawn)	none
O=C(NCc1ccccn1)c1cc2cc(Br)ccc2oc1=O	Bead autofluor 25730
O=C(O/N=C1/CCSc2ccccc21)c1ccc(F)cc1	BoNT A protease inconclusive, Bead autofluor 24780
O=C(NCc1ccc2c(c1)OCO2)c1c[nH]c2ccc(S(=O)(=O)N3CCOCC3)cc2c1=O	Bead autofluor 21299
CC(C)(O)C1=NOC(c2ccccc2)C1 (stereo not drawn)	Bead autofluor 16732
CCCCCCCCN1C(=O)[C@H](CC(=O)NCc2ccc(OC)c(OC)c2)C[C@@]2(C(=O)OCC)CCCC=C12	none (no result: DUSP3 inh, MazEF act)
Cc1ccc(-c2nnc(N3CCOCC3)c3ccccc23)cc1S(N)(=O)=O	none (no result: DUSP3 inh)
CCOc1ccc(NC(=O)CCC(=O)NNC(=O)Nc2cccc(Cl)c2)cc1	none
S=c1[nH]nc(Cc2n[nH]c(=S)n2-c2ccccc2)n1-c1ccccc1	none
O=C(COC(=O)Cc1ccccc1)Nc1ncc(Cl)cc1Cl	none
O=C(O)CCC(=O)Nc1ccccc1C(=O)NC1CCCCC1	none
O=C(NCCCN1CCCC1=O)c1c(O)nc2ccccn2c1=O	DUSP3 inh 52
O=C(Cn1nc(-c2ccccc2)ccc1=O)NCC1CCCO1 (stereo not drawn)	Bead autofluor 23626
O=C(/C=C/c1ccccc1)CC(=O)c1ccccc1O	MazEF act 55
Cc1cccc2sc(NC(=O)Cn3cccc3)nc12	none
Clc1ccc(COn2c(-c3ccc(Cl)cc3)nc3ccccc32)cc1	BoNT A protease inconclusive, Bead autofluor 21296
CC(=O)N(c1cccc(C(F)(F)F)c1)c1nc(/C=C/C(=O)O)cs1	none
O=C(COC(=O)CCc1ccccc1)Nc1ncc(Cl)cc1Cl	Bead autofluor 16931
Cc1ccccc1-n1nnnc1Sc1nnnn1-c1ccccc1	none
O=c1nc2sc3ccccc3n2c(=O)n1-c1ccc(Cl)cc1	none
CC(=O)NCCNc1ccc([N+](=O)[O-])cc1C#N	none
O=C(Nc1ccc(Cl)cc1)N1CCN(c2ccc3nnc(-c4ccc(F)cc4)n3n2)CC1	Bead autofluor 17296
Nc1nnc(SCC(=O)N2CCN(Cc3ccccc3)CC2)s1	BoNT A protease inconclusive, Bead autofluor 16406
Cc1[nH]n(-c2ccccc2)c(=O)c1C1(C(F)(F)F)C(=O)N(c2ccccc2)C2=C1C(=O)CC(C)(C)C2 (stereo not drawn)	BoNT A protease inconclusive, Bead autofluor 23155
Clc1ccc(CSc2nncn2-c2ccccn2)cc1	Bead autofluor 23849
COc1cc(CNn2nnnc2N)ccc1OCC(=O)NC(C)(C)C	Bead autofluor 23140
Cn1cc(CCNC(=O)C2CCC(=O)N(CCc3ccc(Cl)cc3)C2)cn1 (stereo not drawn)	none
CCOc1ccc(NC(=O)c2cc3c(=O)n(C)c4ccccc4c3n2C)cc1	Bead autofluor 18920
O=C(NNC(=O)C1CC(=O)N(Cc2ccccc2)C1)c1ccc(Br)cc1 (stereo not drawn)	DUSP3 inh 57
Cc1ccc(S(=O)(=O)NCCN=C(CN2CCCC2)NS(=O)(=O)c2ccc(C)cc2)cc1	BoNT A protease inconclusive, Bead autofluor 24857
COC(=O)CN1C(=O)N/C(=C/c2cc3c(cc2OC)OCO3)C1=O	none
O=c1nc2sc3ccccc3n2c(=O)n1-c1cccc(Cl)c1	none
CCc1c(C)nc2ncnn2c1N1CCCC(C(=O)NCc2ccc3c(c2)OCO3)C1 (stereo not drawn)	Bead autofluor 22326
O=C(Nc1ccccc1N1CCOCC1)c1ccc(N2CCOCC2)c([N+](=O)[O-])c1	none
Cn1c(SCc2ccc(Br)cc2)nnc1-c1cccs1	Bead autofluor 16457
CCN1CCN(C(=S)c2ccc(OCC(=O)NCc3ccccc3)cc2)CC1	none
CSc1ccc(CN(C)CC(=O)NC(=O)NC(C)(C)C)cc1	none
CCc1ccc(C(=O)NNC(=O)C2CC(=O)N(Cc3ccccc3)C2)cc1 (stereo not drawn)	none (no result: DUSP3 inh)
CN(C)S(=O)(=O)N1CCN(c2ccccc2)CC1	none
Oc1ccc(Nc2nc(-c3cccnc3)cs2)cc1	none
CCCOc1ccc(Cc2c(COCC)[nH]c(=S)[nH]c2=O)cc1	none
Cc1ccc2nc(C(Cl)(Cl)Cl)nc(N/N=C/c3ccncc3)c2c1	none
NS(=O)(=O)c1ccc(Nc2nc(-c3ccc(O)cc3)cs2)cc1	Bead autofluor 21481
CCOc1cccc2sc(=NC(=O)c3ccc(S(=O)(=O)N4CCOCC4)cc3)n(C)c12	Bead autofluor 22851
O=C(CCSCCc1ccccn1)Nc1ccc(Br)cn1	Bead autofluor 23488
CCOC(=O)/C=c1\s/c(=C(\C#N)C(=O)NC)n(-c2ccccc2)c1=O	none
COc1ccc(C2C3=C(CC(C)(C)CC3=O)Oc3ncn(Cc4ccco4)c(=N)c32)cc1 (stereo not drawn)	BoNT F protease 36
Cc1ccc(-n2[nH]c(=O)c3cccnc32)cc1	Bead autofluor 16502
CCc1nnc(NC(=O)c2ccc(Br)o2)s1	none
COc1ccc(-c2cc(C(=O)Nc3ccccc3SC)no2)cc1OC	Bead autofluor 23175
Cc1ccc(/C=N\Nc2cn[nH]c(=O)c2Cl)cc1	Bead autofluor 23558
CCOC(=O)C1C2NC(=O)N(Cc3ccccc3)C1(C)Oc1c(OC)cccc12 (stereo not drawn)	none

Screens: PubChem, several laboratories
